Article PMC9574860, “Chemical Toolkit for PARK7: Potent, Selective, and High-Throughput” (Journal of Medicinal Chemistry, 2022)
Among all 7,900 compounds or so, about 400 (5.1%) showed an effect of 50% or more. This excerpt belongs to a sample that is enriched for strong results.

The molecules below were run against Parkinson's disease protein 7 (PARK7/DJ1) (human, UniProt Q99497) (assay: primary screen, percent inhibition; read as competition with a fluorescent probe by fluorescence polarization; higher = more effect of the substance). Details: 100 µM.
Sequence of Parkinson's disease protein 7 (PARK7/DJ1) (Q99497 whole entry, looked up, the tested form may be a part): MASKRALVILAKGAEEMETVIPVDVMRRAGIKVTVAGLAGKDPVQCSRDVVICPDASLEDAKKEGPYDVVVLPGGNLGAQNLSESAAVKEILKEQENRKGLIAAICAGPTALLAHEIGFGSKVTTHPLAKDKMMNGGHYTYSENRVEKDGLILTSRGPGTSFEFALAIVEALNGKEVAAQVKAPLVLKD
Procedure: The screen was conducted using the conditions as described above in 1536-well plates (Corning 3724) with a reaction volume of 8 μL per well. The compound library containing 7887 covalent fragments was purchased at Enamine Ltd. and received as 100 mM DMSO stocks in 384 well LDV Echo plates (Labcyte LP-0200). Stock solutions of 0.26 μM PARK7 and 80 nM JYQ-107 were prepared. Using a Labcyte Echo550 acoustic dispenser, 8 nL of the DMSO stock solution of the library compounds was transferred from the source plates into the empty 1536-well screening plates to obtain a 100 μM final compound concentration. Next, PARK7 (6 μL, final concentration 0.2 μM) was dispensed using a Biotek MultiflowFX liquid dispenser and incubated for 2 h, followed by dispensing the probe JYQ-107 (2 μL, final concentration 20 nM). After 2 h incubation, the FP signal was recorded on a BMG Labtech PHERAstar plate reader (λex/em 480/520 nm). The relative loss of FP signal compared with reference controls was used to calculate the remaining enzyme activity.
For CC1CC1C(=O)N[C@H]1CC[C@@H](CS(=O)(=O)F)C1 (stereo in doubt), the Inhibition % was 90.9%.
